Measured values as given in PubChem BioAssay AID2205 (University of Pittsburgh Molecular Library Screening Center, 2009).
Out of some 200,000 compounds screened, about 1,600 (0.8%) were called active. The sample holds actives, similar compounds and a random draw of the others, so the mix is not that of the screen.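 The calls were made as follows: active = plate Z-score above 3 for both tubulin-high and condensed-nucleus cell shares, with cell loss under 80%, at 10 µM; inactive = the rest, inconclusive results apart.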

Experiment: microtubule stabilizers in HeLa cells, primary screen, imaging, high-content imaging (AID 2205);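 as to % tubulin-high responders: anti alpha tubulin signal scored within the nucleus-defined area of each cell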;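 as to toxicity: 0% = mean cell density of plate MIN control wells and 100% = no cells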
Conditions: HeLa tubulin immunostaining HCS, 24 h, at 10 µM; % Hoechst-high responders: measured here: nuclear condensation Hoechst responders, stronger effect = higher value, share of cells brighter than vehicle mean+2SD; % tubulin-high responders: stronger effect = higher value, share of cells brighter than vehicle mean+2SD; toxicity: measured here: cytotoxicity by cell density
With `COc1ccc(CN(C)C(C)C(=O)NC2CCCc3ccccc32)cc1` (stereo unspecified) the % Hoechst-high responders was 4.92%, the % tubulin-high responders was 11.4% (active) and the toxicity was 14%.
For `COc1cc2c(cc1OC)CN(C(=O)c1cc(=O)c3ccccc3o1)CC2`, the % Hoechst-high responders was 50.5%, the % tubulin-high responders was 42.7% (active) and the toxicity was 31.7%.
With `Cc1ccc2nc(-c3cccc(Br)c3)cc(C(=O)Nn3cnnc3)c2c1` the % Hoechst-high responders was 3.03%, the % tubulin-high responders was 6.01% (inactive) and the toxicity was 5.1%.
In the case of `O=C(/C=C/c1ccc(Cl)c([N+](=O)[O-])c1)c1cccnc1`, the % Hoechst-high responders is reported as 0.942%, the % tubulin-high responders is reported as 1.22% (inactive) and the toxicity is reported as 2.98%.
For `CC1CCc2c(sc3nc4n(c(=O)c23)CCS4)C1` (stereo unspecified), the % Hoechst-high responders was 1.5%, the % tubulin-high responders was 1.55% (inactive) and the toxicity was 8.83%.
In the case of `CN(C)CCCn1c(SCCN2C(=O)c3ccccc3C2=O)nc2ccccc2c1=O`, the % Hoechst-high responders is reported as 1.95%, the % tubulin-high responders is reported as 2.16% (inactive) and the toxicity is reported as 6.21%.
In the case of `Cc1ccc(C2CC(=O)NC(SCC(=O)OCc3ccccc3)=C2C#N)o1` (stereo unspecified), the % Hoechst-high responders is reported as 13%, the % tubulin-high responders is reported as 33.6% (active) and the toxicity is reported as 51.7%.
With `CC(=O)c1cc(-c2ccccc2)n(CC(=O)NC2CCCCC2)c1C` the % Hoechst-high responders was 1.48%, the % tubulin-high responders was 1.98% (inactive) and the toxicity was 2.82%.
With `COc1cccc(NC(=O)c2ccc(S(=O)(=O)N(C)C)cc2)c1` the % Hoechst-high responders was 1.38%, the % tubulin-high responders was 3.01% (inactive) and the toxicity was 1.8%.
With `CC1=C(C(=O)Nc2ccccc2)C(c2ccco2)C(C#N)=C(SCC(N)=O)N1` (stereo unspecified) the % Hoechst-high responders was 1.48%, the % tubulin-high responders was 1.69% (inactive) and the toxicity was 9.84%.
In the case of `FC(F)(F)c1nnc2ccc(N3CCN(c4ccccc4)CC3)nn12`, the % Hoechst-high responders is reported as 1.98%, the % tubulin-high responders is reported as 0.88% (inactive) and the toxicity is reported as 7.36%.
With `COc1ccc(-n2cc(CN(C)Cc3n[nH]c(=O)[nH]3)c(-c3cccc(F)c3)n2)cc1` the % Hoechst-high responders was 0.946%, the % tubulin-high responders was 1.61% (inactive) and the toxicity was 7.39%.
In the case of `COC(=O)N/N=C/c1cn(CCCOc2ccc(C)cc2)c2ccccc12`, the % Hoechst-high responders is reported as 1.65%, the % tubulin-high responders is reported as 1.39% (inactive) and the toxicity is reported as 0.806%.
In the case of `O=[N+]([O-])c1ccc(C=Nc2ccc(Cl)cc2Cl)s1`, the % Hoechst-high responders is reported as 9.57%, the % tubulin-high responders is reported as 11.5% (active) and the toxicity is reported as 16%.
For `O=C(NNc1ccccn1)c1ccc(Cl)nc1`, the % Hoechst-high responders was 2.04%, the % tubulin-high responders was 3.3% (inactive) and the toxicity was 8.78%.
With `O=c1cc(-c2ccccc2)[nH]c2cc(F)ccc12` the % Hoechst-high responders was 48.5%, the % tubulin-high responders was 14.7% (inactive) and the toxicity was 37.5%.
For `O=C(COC(=O)c1cc(S(=O)(=O)N2CCCCC2)ccc1Cl)NCc1ccco1`, the % Hoechst-high responders was 2.04%, the % tubulin-high responders was 2.32% (inactive) and the toxicity was 4.83%.
With `CCOC(=O)c1[nH]c2c(c1C)C(=O)CC(c1ccc(N(C)C)cc1)C2` (stereo unspecified) the % Hoechst-high responders was 1.67%, the % tubulin-high responders was 6.74% (inactive) and the toxicity was 9.96%.
With `CCS(=O)(=O)Nc1ccc(C2=NN(C(C)=O)C(c3cccs3)C2)cc1` (stereo unspecified) the % Hoechst-high responders was 60.7%, the % tubulin-high responders was 26.1% (active) and the toxicity was 26.6%.
For `CCOc1cc(/C=C(\C#N)c2nc(-c3cccs3)c(NC(C)=O)s2)ccc1O`, the % Hoechst-high responders was 49.3%, the % tubulin-high responders was 16.7% (active) and the toxicity was 32.4%.
In the case of `CCc1ccc2c(c1)C(c1ccc([N+](=O)[O-])cc1)=NNC(c1ccccc1)=N2`, the % Hoechst-high responders is reported as 3.31%, the % tubulin-high responders is reported as 2.17% (inactive) and the toxicity is reported as 4.07%.
With `C=CCn1cc(C(=O)NCc2ccc(Cl)cc2)c(=O)c2cc(S(=O)(=O)N(CC)CC)ccc21` the % Hoechst-high responders was 2.4%, the % tubulin-high responders was 2.86% (inactive) and the toxicity was 5.36%.
With `Cn1c2ccccc2c(=O)c2c(=O)n(Cc3ccco3)c(COc3ccccc3)nc21` the % Hoechst-high responders was 17%, the % tubulin-high responders was 15.2% (active) and the toxicity was 19.6%.
With `CN1C(=O)/C(=C\c2ccc(-c3ccccc3)o2)SC1=S` the % Hoechst-high responders was 1.77%, the % tubulin-high responders was 6.05% (inactive) and the toxicity was 4.81%.
In the case of `Cc1ccc(Nc2ccccc2N)cc1`, the % Hoechst-high responders is reported as 19%, the % tubulin-high responders is reported as 25.1% (active) and the toxicity is reported as 21.1%.
In the case of `CCc1ccccc1NC(=S)N(CCN1CCCCCC1)Cc1ccco1`, the % Hoechst-high responders is reported as 2.22%, the % tubulin-high responders is reported as 4.39% (inactive) and the toxicity is reported as 2.58%.
With `C[n+]1ccccc1C1CCCC/C1=N\Nc1ccc([N+](=O)[O-])cc1[N+](=O)[O-]` (stereo unspecified) the % Hoechst-high responders was 1.98%, the % tubulin-high responders was 5.56% (inactive) and the toxicity was 5.84%.
For `CC1Cc2ccccc2N1S(=O)(=O)c1c(N)n(C)c(=O)n(C)c1=O` (stereo unspecified), the % Hoechst-high responders was 3.17%, the % tubulin-high responders was 3.06% (inactive) and the toxicity was 7.69%.
With `COc1ccc(/C=C/C(=O)Nc2ccc3c(c2)OCCO3)cc1OC` the % Hoechst-high responders was 1.93%, the % tubulin-high responders was 1.43% (inactive) and the toxicity was 9.72%.
With `CCN1/C(=C/c2ccc3ccc(C)cc3[n+]2CC)Sc2ccccc21` the % Hoechst-high responders was 2.38%, the % tubulin-high responders was 4.83% (inactive) and the toxicity was 9.09%.
With `COc1ccc(-n2c(C)nn(CC3CC3)c2=O)cc1` the % Hoechst-high responders was 1.41%, the % tubulin-high responders was 0.918% (inactive) and the toxicity was 4.19%.
With `COc1ccc(C2=NN(C(=O)CCC(=O)O)C(c3cccs3)C2)cc1OC` (stereo unspecified) the % Hoechst-high responders was 0.575%, the % tubulin-high responders was 2.36% (inactive) and the toxicity was 4.5%.
In the case of `COc1ccc(CC(NC(C)=O)C(=O)NC2CCN(C(=O)C3CC3)CC2)cc1OC` (stereo unspecified), the % Hoechst-high responders is reported as 1.12%, the % tubulin-high responders is reported as 2.29% (inactive) and the toxicity is reported as 9.53%.
For `COc1ccc(Nc2cc(C)nc(-n3nc(C)cc3C)n2)cc1`, the % Hoechst-high responders was 25.7%, the % tubulin-high responders was 11.5% (inactive) and the toxicity was 60.4%.
For `C=CCn1c(CC(=O)Nc2cccc(OC)c2)nnc1SCC(=O)NC1CCCCC1`, the % Hoechst-high responders was 1.48%, the % tubulin-high responders was 3.27% (inactive) and the toxicity was 1.42%.
With `O=C(NC1CCCCCC1)c1cccnc1Sc1ccc(Cl)cc1` the % Hoechst-high responders was 1.73%, the % tubulin-high responders was 4.58% (inactive) and the toxicity was 7.66%.
For `Cc1nn(C)cc1/C=N/NC(=O)c1sc2ccccc2c1Cl`, the % Hoechst-high responders was 0.999%, the % tubulin-high responders was 1.5% (inactive) and the toxicity was 12.2%.
